PostGolgi yeast = growth inhibition of a yeast mutant, post-Golgi transport screen; post-Golgi transport phenotypic cell assay; inhibition, % at 10 µM; AID 739; actives 0.9% (n = 98,000);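 note: yeast cells grown in 1536-well plates; yeast grown about 18 h at 30C before absorbance read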
CYP2C9 inhib = human CYP2C9 inhibition | inhibition, % at 5 µM | CYP2C9 Supersomes, luciferin-H conversion, luminescence | actives 20% (n = 96,000) | P11712 | AID 777;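 active = blocking of liver enzyme CYP2C9 beyond about 50% at 5 µM, limit read from the data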
Target sequence (P11712 whole entry, looked up): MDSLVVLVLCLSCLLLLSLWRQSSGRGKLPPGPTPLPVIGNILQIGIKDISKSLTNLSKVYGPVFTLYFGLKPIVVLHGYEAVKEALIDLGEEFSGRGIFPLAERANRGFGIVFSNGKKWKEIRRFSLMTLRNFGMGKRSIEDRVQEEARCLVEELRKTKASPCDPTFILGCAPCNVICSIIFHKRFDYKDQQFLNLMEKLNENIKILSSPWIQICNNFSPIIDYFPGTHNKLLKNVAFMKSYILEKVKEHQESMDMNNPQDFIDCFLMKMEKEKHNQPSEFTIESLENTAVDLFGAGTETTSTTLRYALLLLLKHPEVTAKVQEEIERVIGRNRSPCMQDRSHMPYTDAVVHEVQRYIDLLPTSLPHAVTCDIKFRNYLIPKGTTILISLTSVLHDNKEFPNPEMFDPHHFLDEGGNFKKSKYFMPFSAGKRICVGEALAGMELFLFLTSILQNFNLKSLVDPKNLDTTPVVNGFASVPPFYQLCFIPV
CYP2C19 inhib = inhibitors of human CYP2C19. P33261. actives 21% (n = 96,000). inhibition, % at 5 µM. CYP2C19 Supersomes, luciferin-H EGE luminescence, 30 min;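 active = CYP2C19 inhibition above a set limit at 5 µM in the primary screen, cut at about 50% in these data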
PostGolgi ctrl = growth of the yeast control strain, post-Golgi counter-screen; actives 5% (n = 98,000); inhibition, % at 10 µM; efflux-deficient yeast background strain, growth absorbance A615, 16 h; AID 738
CYP2C19 act = activators of human cytochrome P450 2C19; P33261; recombinant CYP2C19, luciferin-H EGE luminescence; active compounds read high; 0 = fully inhibited enzyme, 1 = untreated enzyme; activation factor at 5 µM; 96,000 tested, under 10 active; AID 1025;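 active = activation factor of at least 2 at 5 µM in the primary screen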
CYP2C9 act = activators of human CYP2C9. P11712. recombinant CYP2C9, luciferin-H conversion, luminescence; active compounds read high; factor 1 = untreated enzyme, 0 = blocked. activation factor at 5 µM. actives 1.4% (n = 96,000);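 active = activation factor of 2 or more for CYP2C9 at a 5 µM dose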
Hits are given with their value; - = inactive; . = not tested or not shown. Compounds with a hit are over-represented: about 32% of the library has one in this group of screens. Cut-off read from the data, not from the text of the source, unless noted: active = inhibition above about 30%; inactive = the rest.

SMILES	PostGolgi yeast	CYP2C9 inhib	CYP2C19 inhib	PostGolgi ctrl	CYP2C19 act	CYP2C9 act
CCCNC(=O)N1CCN(c2nc(C(C)C)c3c(c2C#N)CC(C)(C)OC3)CC1	-	80.0	86.7	-	-	-
O=C(CSc1nnc(Cc2cccs2)n1Cc1ccco1)Nc1cc(Cl)cc(Cl)c1	-	-	-	35	-	-
CC(c1nnc(SCC(=O)NC(=O)NCc2ccco2)n1-c1ccc(Cl)cc1)N(C)C (configuration not stated)	-	-	-	-	-	-
C/C(=N\OC(=O)c1ccc(C)cc1)c1sc(C)nc1C	-	-	-	-	-	-
O=C(N1CCCCC1)N1CCN(C(c2ccccc2)c2ccccc2)CC1	-	81	57	-	-	-
O=C(CSc1ccc2nnc(-c3cccnc3)n2n1)N1CCc2ccccc21	.	-	-	.	-	-
Cc1nnc(Nc2ccc(C(=O)N3CCOCC3)cc2)c2ccccc12	-	-	-	-	-	-
COc1ccc(N(C)C(=O)CCS(=O)(=O)c2cccc3nonc23)c(OC)c1	-	-	63.7	33.6	-	-
CN1CCN(C(=O)C2CC(c3c(F)cccc3Cl)=NO2)CC1 (configuration not stated)	-	-	-	-	-	2.8
O=C(NCc1ccco1)Nc1ccc2snnc2c1	-	86	83	-	-	-
Nc1nc(SCC(=O)Nc2cc(-c3ccccc3)nn2-c2ccccc2)n[nH]1	-	60.5	93.6	-	-	-
COc1ccc(COn2c(=O)c(C)[n+]([O-])c3ccccc32)cc1OC	-	74.5	51.8	-	-	-
Cc1occc1C(=O)Nc1sc2c(c1C(N)=O)CCC(C(C)(C)C)C2 (configuration not stated)	-	58	-	-	-	-
O=C(NC1CC2CCC(C1)N2C(=O)NCc1ccccc1)C1CC1 (configuration not stated)	-	-	-	-	-	-
CC1=CCC2C(=O)N(c3ccc(Br)cc3C)C(=O)C2C1 (configuration not stated)	-	60.4	77.8	-	-	-
Cc1cc(C)n(-c2nnc(C)n2/N=C/c2ccco2)n1	-	-	-	-	-	-
Cc1ccc(-n2ncc3c(N4CCC5(CC4)OCCO5)ncnc32)c(C)c1	-	-	-	-	-	-
NC(=O)NC(=O)CSc1nnc(-c2ccco2)n1Cc1ccccc1	-	-	-	-	-	-
Cc1ccc(C(=O)N2CC(C)OC(C)C2)c(Cl)c1 (configuration not stated)	-	-	-	-	-	-
Cn1c(Cn2c(=O)sc3ccccc32)nnc1SCC(=O)Nc1ccc2c(c1)OCO2	-	.	.	-	.	.
CCN(CC)c1ccc(CN(C(=O)c2ccco2)C2CCS(=O)(=O)C2)cc1 (configuration not stated)	-	58	57	-	-	-
Cc1nn(Cc2ccc(C(=O)N3c4ccc(F)cc4CCC3C)o2)c(C)c1Br (configuration not stated)	-	-	87	-	-	-
COc1cccc(-c2nnn(CC(=O)Nc3ccc(C)cc3C)n2)c1OC	-	-	-	-	-	-
COc1ccc(Cn2cc3c(-c4ccc(F)cc4)nnc-3c3cc(OC)c(OC)cc32)cc1	-	-	-	-	-	-
CCOC(=O)N1CCN(c2ccc(Cl)c(Cl)c2)CC1	-	-	-	-	-	-
SMILES	PostGolgi yeast	CYP2C9 inhib	CYP2C19 inhib	PostGolgi ctrl	CYP2C19 act	CYP2C9 act
CCOC(=O)c1cnn(-c2nc(SC)nc3sc4c(c23)CCCC4)c1N	-	63.0	-	76.3	-	-
Nc1ccccc1C(=O)NNc1ncc(C(F)(F)F)cc1Cl	-	-	-	-	-	-
CCOC(=O)C1CCN(C(=O)Cc2c(C(=O)O)n(CC)c3ccccc23)CC1	-	-	-	-	-	-
COCCN1C(=O)c2ccccc2C(C(=O)NCCCN2CCCC2=O)C1c1c[nH]c2ccccc12 (configuration not stated)	-	.	.	-	.	.
Cc1cc(N2CCN(C(=O)c3ccco3)CC2)nc(-c2ccccc2)n1	.	55	74	.	-	-
Cc1ccc(NC2=NC(c3ccco3)n3c(nc(C)cc3=O)N2)c(C)c1 (configuration not stated)	.	-	-	.	-	-
O=C(CC1CCCC1)OCn1nnc2ccccc2c1=O	-	-	-	-	-	-
Cc1cc2ccccc2n1CCNC(=O)c1cccs1	-	-	53	-	-	-
C/C(=N\OC(=O)c1ccc(OC(C)C)cc1)c1ccc(C)c(C)c1	-	56.4	55.5	-	-	-
Cc1ccc(-c2nc3ccccc3n2C)o1	-	-	67	-	-	-
COc1ccc(C/C(N)=N/OC(=O)Cc2ccccc2)cc1	-	-	-	-	-	-
COc1ccc2cc3cc(C(=O)NCc4cccs4)oc3nc2c1	-	-	-	-	-	-
Cc1ccccc1Cn1ccc(NC(=O)c2cnn3c(C(F)(F)F)cc(-c4ccco4)nc23)n1	-	61	-	33	-	-
CCOc1ccccc1OCC(=O)Nc1ccc(N2CCCCC2)cc1	-	-	-	-	-	2.6
CN(C1CCS(=O)(=O)C1)S(=O)(=O)c1ccc(C2CCCCC2)cc1 (configuration not stated)	-	-	-	-	-	-
CN(Cc1nc(-c2ccncc2)no1)S(=O)(=O)c1ccc(Cl)cc1	-	93	96	-	-	-
CC1(C)CC(=O)C2=C(C1)OC(N)=C(C#N)C2c1cccc(OC(=O)c2ccco2)c1 (configuration not stated)	-	76	-	-	-	-
COc1cc(C#CC#CCN2CCCCC2)ccc1O	-	-	-	-	-	-
CCC(=O)Nc1ccc(NC(=O)CSc2nc3cc4c(cc3cc2C)CCC4)cc1	-	-	-	-	-	-
O=C(CC1(O)C(=O)N(Cc2ccccc2)c2ccccc21)c1ccncc1 (configuration not stated)	-	66	96	-	-	-
CCc1ccccc1NC(=O)CN1C(=O)C2CCCN2c2ncc(Cl)cc21 (configuration not stated)	-	54	55	-	-	-
CCOC(=O)C1CCN(C(=O)c2oc3ccc(S(=O)(=O)N4CC(C)CC(C)C4)cc3c2C)CC1 (configuration not stated)	-	-	-	-	-	-
O=C(Nc1ccc(-n2cnnn2)cc1)C1CCCCC1	-	-	-	-	-	-

Screening data deposited in PubChem BioAssay by several laboratories.
